Screening data: PubChem BioAssay, several laboratories
zVAD death inh = blocks zVAD induced death of L929 cells | 220,000 compounds, 0.38% hits | viability rescue, % at 10 µM | L929 zVAD necroptosis rescue, ATP luminescence, 24 h; with zVAD 60 µM | AID 1377;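 active = activation, scaled between plate controls, above about 75%, limit read from the data; inactive = activation under that limit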
Calb FLC = affects C. albicans growth with fluconazole | 300,000 compounds, 0.57% hits | growth inhibition, % (concentration not given with the values) | C. albicans CaCi-2 (fluconazole-resistant clinical isolate) + fluconazole, Alamar Blue growth, 48 h;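 active = growth inhibition above about 58% in most replicates, limit read from the data, passing the limit was not always enough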;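 also: all wells also contain fluconazole at 8 µg/ml as a sub-toxic cotreatment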
TNF death inh = TNF-alpha cell death inhibition in Jurkat FADD-/- cells | Jurkat FADD-/- TNF necroptosis rescue, ATP luminescence, 24 h; 0 = TNF only, 100 = no-TNF cells | activation (protection from cell death), % at 10 µM | 220,000 compounds, 0.068% hits | AID 463075;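 active = activation, meaning protection from cell death, of at least 50% relative to plate controls; inactive = activation below 50%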;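 also: necroptosis triggered by 40 ng/mL TNF-alpha added together with compound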
HIF activator = HIF pathway transcriptional activation; U2OS HRE-luciferase reporter, luminescence; normalized: DMSO 0%, desferrioxamine 100%; activation, % at 7.5 µM (by protocol); 300,000 compounds, 0.32% hits; AID 1910;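 active = mean activation of at least 10% of the iron chelator positive control signal, with at least half of replicates also reaching 10%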
Numbers stand for hits; 0 = inactive; ? = inconclusive; - = not tested or not shown. Only some compounds are listed: those with a hit (about 1.1% of all), similar ones and a draw of the others.

SMILES | zVAD death inh | Calb FLC | TNF death inh | HIF activator
C/C(=N\Nc1ccc(F)cc1F)c1ccc(N2CCOCC2)cc1 | 0 | 103.7 | 0 | 0
O=C(O)c1ccc2cccc(O)c2n1 | 0 | 0 | 0 | 40.3
COc1cccc(NC(=S)N(CCCN2CCOCC2)Cc2cn(C)c3ccccc23)c1 | 0 | ? | 0 | 350.9
O=[N+]([O-])c1cccc(-c2cc(-c3cc(Br)ccc3O)[nH]n2)c1 | - | 84.4 | - | 0
CCOc1ccc(N/C=C\C(=O)c2ccc3c(c2)OCO3)cc1 | 0 | 0 | 0 | 0
Cc1ccc(C2=NS(=O)(=O)N(C)C(C(=O)NC3CCCC3)=C2)cc1 | - | 0 | - | 31.0
Cc1ccc(-c2nc3c(Cl)cc(Cl)cc3c(=O)n2O)cc1 | - | 95.7 | - | 0
O=C(N/N=C/c1c(O)ccc2ccccc12)c1ccc(Br)o1 | - | 0 | - | 59.0
Cc1ccc(COC(=O)c2ccc3ccccc3n2)cc1 | - | 0 | - | 0
CC1(C)CC(=O)C(C2C3=C(CC(C)(C)CC3=O)Oc3ccccc32)C(=O)C1 (centres undefined) | 0 | 0 | 0 | 0
CCCCn1c(N)c(N(Cc2ccccc2OC)C(=O)CCC(C)C)c(=O)[nH]c1=O | - | 0 | - | 0
O=C(CSc1cccc[n+]1[O-])c1cc(Cl)ccc1Cl | 0 | 100.4 | 0 | 0
Cc1cccc(/C=N/NC(=O)Cc2ccc(Cl)cc2)c1O | - | 0 | - | 0
O=C(C1CCC(CNS(=O)(=O)c2cccs2)CC1)N1CCN(c2ccc(F)cc2)CC1 (centres undefined) | - | 0 | - | 0
Cc1cc([N+](=O)[O-])ccc1-c1ccc(C2Nc3ccccc3C(=O)N2O)o1 (centres undefined) | 0 | 101.2 | 0 | 0
COc1ccc(C(=O)Nc2cccc(C(=O)N/N=C/c3ccc(OC)cc3OC)c2)cc1 | - | 0 | - | 0
CC(=O)Nc1sc(-c2ccc(Cl)cc2)nc1-c1ccccc1 | 0 | 0 | 0 | 0
O=C(NCCc1nc2ccccc2[nH]1)c1ccc(Cl)c([N+](=O)[O-])c1 | 0 | 0 | 0 | 0
C/C(=N\Nc1ccc(F)cc1F)c1ccc(Br)s1 | 0 | 102.2 | 0 | 0
COc1cc(C(=O)Oc2ccccc2/C=N/NC(=O)c2ccc(C)cc2)cc(OC)c1OC | 0 | 0 | 0 | 9.6
COc1ccc(C(Nc2cc(C)ccn2)c2ccc3ccc(C)nc3c2O)cc1 (centres undefined) | 0 | 0 | 0 | 0
Cc1c(O)cc2n(c1=O)-c1ccc(Cl)cc1C2(C)C | 0 | 109.0 | 0 | 0
COc1ccc(C(=O)NNC2=C(C(=O)C(F)(F)F)CCC2)cc1 | 0 | 0 | 0 | 0
Cc1cc(C)c(S(=O)(=O)Nn2cnnc2)c(C)c1 | 0 | 0 | 0 | 0
CC1CCN(S(=O)(=O)c2cccc(C(=O)Nc3nncs3)c2)CC1 | - | 0 | - | 0
SMILES | zVAD death inh | Calb FLC | TNF death inh | HIF activator
CCCN(CCC)C(C)C(=O)NCC1(c2ccccc2)CCCC1 (centres undefined) | 0 | 0 | 0 | 719
CC(C)(C)[C@@H]1C=C(C(=O)Nc2ccccc2)O[C@H](OCc2ccc(CO)cc2)C1 | 0 | 0 | 0 | 0
CC1(C)CC(N=Cc2c(O)n(Cc3ccc4c(c3)OCO4)c(=O)c3ccccc23)CC(C)(C)N1 | 0 | 88 | 0 | 0
CC(C)[C@@H](C(=O)NCc1ccco1)N1C(=O)N2CCc3c([nH]c4ccccc34)[C@@]2(C)C1=O | - | 0 | - | 0
O=C(CCCC(=O)N(CC(=O)NC1CCCCC1)c1ccccc1F)Nc1ccccn1 | - | 0 | - | 0
C(=N\Nc1nc2ccccc2[nH]1)/c1ccccn1 | 0 | 0 | 0 | 0
CCN(CC)c1ccc(/C=N/Nc2nc3ccccc3[nH]2)c(O)c1 | 0 | 98.0 | 0 | 82.6
CC(NC(=O)CCNC(=O)c1ccco1)c1ccc(F)cc1 (centres undefined) | - | 0 | - | 0
O=C(Nc1ccccc1Oc1cccnc1)C1CCCN(C/C=C/c2ccccc2)C1 (centres undefined) | - | 0 | - | 0
Cc1ccccc1N=Nc1ccc(O)c2ncccc12 | 0 | 0 | 0 | 38.1
NC(=O)C1CCCN(Cc2c(C(=O)N3CCc4ccccc4C3)nc3ccc(Cl)cn23)C1 (centres undefined) | - | 0 | - | 11
COc1cccc(-c2nc(CS(=O)(=O)CC(=O)N3CCOCC3)c(C)o2)c1 | - | 0 | - | 0
Cc1ccccc1N1CCN(C(=O)NCc2cccc(Cl)c2)CC1 | - | 0 | - | 0
O=C(Cc1ccc([N+](=O)[O-])cc1)NNC(=O)c1ccc2c(c1)OCO2 | - | 113 | - | -
Cc1sc2ncn(Cc3ccccc3F)c(=O)c2c1C | 0 | 0 | 95.3 | 0
O=C(CCCc1ccccc1)Nc1ccccn1 | 0 | 0 | 0 | 15.0
COC(=O)c1cc(C(=O)OCC(=O)NNC(=O)c2cccs2)cc([N+](=O)[O-])c1 | - | 0 | - | 0
CCOC(=O)c1c(S(=O)(=O)NCC(=O)Nc2cc(C)ccn2)c(C)n(C)c1C | - | 0 | - | 0
O=c1[nH][nH]cc1C=Nc1ccccc1Cl | 0 | 0 | 0 | 0
O=C(CCc1ccc(S(=O)(=O)N2CCOCC2)cc1)Nc1ccc2c(c1)OCCO2 | 0 | 0 | 0 | 0
CC(C)C[C@H]1CN=C(Nc2ccccc2)N1CCCC1CCCCC1 | - | 77 | - | 0
COc1ccc2cc([C@H](C)C(=O)O)ccc2c1 | 0 | - | 0 | 0
Cc1ccc(C2CC(=O)C(C=NCCN3CCN(C(=S)Nc4ccc(F)cc4)CC3)=C(O)C2)cc1 (centres undefined) | 0 | 0 | 0 | 0
COc1ccc2cc(C(C)C(=O)N3CCC(C(N)=O)CC3)ccc2c1 (centres undefined) | - | 0 | - | 28.3
Oc1ccccc1N=N/C(=N/Nc1ccccc1O)c1ccccc1 | - | 0 | - | 0
SMILES | zVAD death inh | Calb FLC | TNF death inh | HIF activator
O=C(Nc1ccccc1)N1CCCC(CNS(=O)(=O)Cc2ccccc2)C1 (centres undefined) | 0 | 0 | 0 | 0
CCOc1ccc2c(c1)C(C)=CC(C)(C)N2S(=O)(=O)c1ccc(C)cc1 | 0 | 113 | 0 | 0
O=C(NNC1=C(C(=O)C(F)(F)F)CCC1)c1cccc(Cl)c1 | 0 | 101 | 0 | 0
O=C(NCCNCCO)C1(C(F)(F)F)C/C(=C\CCO)CCCO1 (centres undefined) | - | 0 | - | 0
Cc1cc(NC(=O)CSc2nc(-c3cccs3)cc(C(F)(F)F)n2)no1 | 0 | 0 | 0 | 0
O=C(N/N=C/c1ccc(O)c(Br)c1)c1cc2c(ccc3ccccc32)o1 | - | 0 | - | -
CC(C)C(NS(=O)(=O)c1ccccc1)C(=O)N1CCN(C(=O)c2ccco2)CC1 (centres undefined) | - | 0 | - | 0
CC1(C)CC(=O)C=C(Nc2ccc([N+](=O)[O-])cc2)C1 | - | 77.6 | - | 0
CCn1c(Sc2nc(C)nc3scc(-c4cccs4)c23)n[nH]c1=O | 0 | 95.3 | 0 | 0
Cc1sc(NC(=O)c2ccco2)c(CN2CCC(C)CC2)c1C | 0 | 0 | 0 | 51
COc1ccc(NC(=S)NCc2cccnc2)cc1 | 0 | 0 | 0 | 585
O=C(COc1ccc(Cl)cc1Cl)N/N=C/CCc1ccccc1 | 0 | 0 | 0 | 10.5
Cc1ccc(Cn2nnc3c(=O)[nH]c(C4CCN(S(=O)(=O)c5ccc(S(=O)(=O)NC6CC6)cc5)CC4)nc32)cc1 | - | 0 | - | 0
O=C(O)CCCCCn1c(SCC(=O)c2ccc(O)c(O)c2)nc2ccsc2c1=O | - | 0 | 0 | 0
CCCn1c(Nc2nc3ccccc3n2C)nc2ccccc21 | 0 | 101.5 | 0 | 0
CCN(CC)C(=O)/C(=C/c1ccc2c(c1)OCO2)NC(=O)c1ccc(Br)cc1 | 0 | 90.6 | 0 | 0
Oc1ccc(CCNc2c3ccccc3nc3ccccc23)cc1O | - | 0 | - | 18.2
CNC(=O)C1CC(=O)N(c2ccc(OCC(=O)N3CCCC3)cc2)C1 (centres undefined) | - | 0 | - | 28.6
